The target in assay [1] is Bile acid receptor (Homo sapiens) (UniProt Q96RI1). As to the kind of experiment: qHTS assay for small molecule antagonists of farnesoid X receptor signaling (AID 588526). Also: % is scaled to controls: 0 for no effect and ±100 for the full control effect. A digest of the protocol:
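Beta-lactamase reporter antagonist mode: HEK293T FXR-UAS-bla cells, titrated compound, CDCA stimulation, 16 h 37 C, CCF4 dye 2 h RT. Data normalized to CDCA 50 uM and DMSO; Hill-fit IC50.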

Assay [2] has the same target. Nature of the assay: qHTS assay for small molecule agonists of farnesoid X receptor signaling (AID 588527).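 Also: series mostly up to about 77 µM; 0% = vehicle basal and 100% = reference agonist.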 To be noted: HEK293T FXR-UAS-bla, beta-lactamase ratio, 16 h; activation: stronger effect = higher value. A digest of the protocol:
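Quantitative HTS used FXR-UAS-bla HEK293T cells with 16 h compound incubation at 37 C. EC50 values came from concentration-response curves normalized to chenodeoxycholic acid.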
On the technique in general: qHTS replaces the single test concentration by a dilution series.

The target in assay [3] is Peroxisome proliferator-activated receptor delta (Homo sapiens) (UniProt Q03181). As to the kind of experiment: qHTS assay for small molecule agonists of peroxisome proliferator-activated receptor delta signaling (AID 588534).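 Also: 0% = DMSO basal wells and 100% = positive control agonist at 10 µM.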 The procedure, abridged: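 Cells carrying a PPAR-delta beta-lactamase reporter were treated with compounds for 18 h at 37 °C in agonist mode. CCF4 fluorescence was read after 2 h; EC50 and efficacy from Hill fits.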

A short description of assay [4]: qHTS assay for small molecule antagonists of peroxisome proliferator-activated receptor delta signaling (AID 588535; active = well fitted inhibition curve with a large enough effect in the signal ratio, with a control signal flat, not every such curve was filed as active; the % refers to the signal ratio;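 as to max response: cells co-treated with a PPAR-delta agonist as stimulator during compound exposure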). The following applies: HEK293T PPARd-UAS-bla, beta-lactamase FRET ratio, 18 h; 460 nm channel. The procedure, abridged: (§1)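 HEK293T PPAR-delta-UAS-bla cells, 4000/well, 2% charcoal/dextran FBS; 5 h 37 C; cpd titration; 18 h 37 C; CCF4 2 h RT; FI 460/530 nm; Hill fit → IC50, efficacy.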

Assay [5] addresses Peroxisome proliferator-activated receptor delta (Homo sapiens) (UniProt Q03181). The assay is described as above. A digest of the protocol: as §1
Assay [6] deals with Retinoic acid receptor RXR-alpha (Homo sapiens) (UniProt P19793). Nature of the assay: qHTS assay for small molecule agonists of retinoid X receptor alpha signaling (AID 588544).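 Also: 0% = DMSO basal wells and 100% = reference agonist.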
The target of assay [7] is Thyroid hormone receptor beta (Homo sapiens) (UniProt P10828). As to the kind of experiment: qHTS assay for small molecule agonists of thyroid hormone receptor beta signaling (AID 588545).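 Also: 0% = DMSO only and 100% = 10 nM T3.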 The procedure, abridged: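 Beta-lactamase reporter activity under TR response element control is measured in HEK 293 cells after 18 hrs compound exposure. Signal is ratiometric CCF4 fluorescence, 460/530 nm.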

Assay [8] in a line: qHTS assay for small molecule antagonists of retinoid X receptor alpha signaling (AID 588546; active = well fitted inhibition curve with a large enough effect in the signal ratio, with a control signal flat, not every such curve was filed as active; the % refers to the signal ratio;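 also: cells stimulated with 9-cis-retinoic acid as agonist; % is scaled to controls: 0 for no effect and ±100 for the full control effect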). To be noted: HEK293T RXRa-UAS-bla, beta-lactamase ratio, antagonist mode; measured here: W530 green channel, cytotoxicity proxy. The procedure, abridged:
(§2)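 Beta-lactamase reporter inhibition, read as CCF4 fluorescence ratio (ex 405, em 460/530 nm) after 2 h at RT. HEK293T UAS-bla cells, 2500/well, were stimulated with 9-cis-RA at 500 or 100 nM final alongside test compound for 18 h at 37 C.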

For assay [9], the target named is Thyroid hormone receptor beta (Homo sapiens) (UniProt P10828). As to the kind of experiment: qHTS assay for small molecule antagonists of thyroid hormone receptor beta signaling (AID 588547; active = well fitted inhibition curve with a large enough effect in the signal ratio, with a control signal flat, not every such curve was filed as active; the % refers to the signal ratio;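 also: cells stimulated with 0.4 nM T3 agonist during compound exposure; series mostly up to about 77 µM; % is scaled to controls: 0 for no effect and ±100 for the full control effect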). The following applies: TR-UAS-bla HEK293, beta-lactamase ratio, antagonist mode, 18 h. A digest of the protocol:
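Inhibition of T3-driven (0.4nM final) beta-lactamase reporter activity was measured over 0.59 nM to 92 uM compound after 18 h at 37 C. The cells were GripTite HEK293 TR-UAS-bla in charcoal/dextran-stripped serum, with CCF4 ratio read-out and IC50 from Hill fits.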

Assay [10] is described as follows: qHTS assay for small molecule agonists of the antioxidant response element (ARE) signaling pathway (AID 651741; active = well fitted activation curve with a large enough effect in the signal ratio; the % refers to the signal ratio; also: potency is read from the fitted curve at half-maximal effect; as to activation: % of control where 0% means no effect). The procedure, abridged: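 Quantitative HTS in HepG2 cells stably expressing an ARE-beta-lactamase reporter; 16 h compound exposure at 37 C, followed by 2 h room-temperature incubation with LiveBLAzer B/G FRET substrate and fluorescence measurement.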

A short description of assay [11]: qHTS assay for small molecule activators of the p53 signaling pathway (AID 651743; active = well fitted activation curve with a large enough effect in the signal ratio, not every such curve was filed as active; the % refers to the signal ratio; also: series mostly up to about 92 µM; % of control where 0% means no effect). The following applies: HCT-116 p53RE-bla, beta-lactamase FRET ratio, 16 h; activation: stronger effect = higher value. A digest of the protocol:
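Read-out is fluorescence intensity from the LiveBLAzer B/G FRET substrate, added for 2 hours at room temperature after HCT-116 p53RE-bla cells had been incubated with compounds for 16 hours at 37 C.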

Assay [12] is described as follows: qHTS assay for environmental chemicals that activate the Aryl hydrocarbon Receptor (AhR) signaling pathway (AID 651777; active = well fitted curve in the direction sought with a large enough effect; an effect the other way counts as inactive or inconclusive; also: nearly all actives have a fitted effect of over 15% in size; also: potency is read from the fitted curve at half-maximal effect; as to activation: % of control where 0% means no effect). The following applies: 1A2-DRE human hepatoma cells, luciferase, 24 h; activation: stronger effect = higher value. The procedure, abridged:
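Luminescence (One-Glo, 30 min, room temperature) reports AhR-driven luciferase in stably transfected human hepatoma cells bearing DRE and CYP1A2 promoter. Cells (1,200/well) were treated with compound for 24 hr at 37 C in qHTS format.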

In assay [13] the target is Peroxisome proliferator-activated receptor alpha (Homo sapiens) (UniProt Q07869). Nature of the assay: qHTS assay for small molecule agonists of the peroxisome proliferator-activated receptor alpha (PPARalpha) signaling pathway (AID 651778; active = well fitted curve in the direction sought with a large enough effect; an effect the other way counts as inactive or inconclusive; also: % of control where 0% means no effect). To be noted: PathHunter PPARalpha complementation, chemiluminescence, 6 h; max response: stronger effect = higher value. The procedure, abridged:
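Chemiluminescence from complemented enzyme reported PPARalpha activation in cells after 6 hr of compound treatment at 37 C. The detection reagent was incubated for 60 min at room temperature, and compounds were scored as agonists.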

Assay [14] in a line: qHTS assay for small molecule agonists of the antioxidant response element (ARE) signaling pathway measured by Nrf2-dependant transcriptional activity (AID 720636; active = well fitted curve in the direction sought with a large enough effect in the repeat runs; an effect the other way counts as inactive or inconclusive; also: % of control where 0% means no effect). The procedure, abridged: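 Nrf2-dependent transcription read as ONE-Glo luciferase signal from ARE-luc HepG2 reporter cells after 16 hr compound treatment at 37 C, 5% CO2, in assay medium with 1% dialyzed FBS.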

Assay [15] can be described thus: qHTS assay for small molecule agonists of the antioxidant response element (ARE) signaling pathway measured by Nrf2-dependant transcriptional activity - cell viability counter screen (AID 720653; active = well fitted curve in the direction sought with a large enough effect in the repeat runs; an effect the other way counts as inactive or inconclusive; also: % is scaled to controls: 0 for no effect and ±100 for the full control effect). The following applies: ARE-bla HepG2 viability, CellTiter-Glo ATP luminescence, 16 h; max response: stronger effect = lower value. The procedure, abridged: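 Cytotoxicity counter screen: intracellular ATP quantified by CellTiter-Glo luminescence in the same ARE-bla HepG2 plates, after 16 h compound exposure and a 2 h beta-lactamase substrate step.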

Assay [16] in a line: qHTS assay for cell viability of the p53RE-bla HCT-116 cell line (AID 743292; active = well fitted curve in the direction sought with a large enough effect; an effect the other way counts as inactive or inconclusive; also: % is scaled to controls: 0 for no effect and ±100 for the full control effect; nearly all actives have a fitted effect of over 55% in size). The procedure, abridged:
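ATP-based luminescent viability (CellTiter-Glo, 30 min RT) after 16 h compound treatment at 37 C of p53RE-bla HCT-116 cells, seeded at 4,000 cells/well and rested 5 h before dosing.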

In assay [17] the target is Nuclear receptor subfamily 1 group I member 2 (Rattus norvegicus) (UniProt Q9R1A7). As to the kind of experiment: qHTS assay for small molecule activators of the rat pregnane X receptor (rPXR) signaling pathway (AID 651751; call rule not given here; also: 0% is about no effect). To be noted: rPXR reporter cells, luciferase (One-Glo), 24 h.
Assay [18] deals with Retinoic acid receptor RXR-alpha (Homo sapiens) (UniProt P19793). Nature of the assay: qHTS assay for small molecule antagonists of retinoid X receptor alpha signaling (AID 588546).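 Also: cells stimulated with 9-cis-retinoic acid as agonist; % is scaled to controls: 0 for no effect and ±100 for the full control effect.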 The following applies: HEK293T RXRa-UAS-bla, beta-lactamase ratio, antagonist mode. A digest of the protocol: as §2
For assay [19], the target named is Vitamin D3 receptor (Homo sapiens) (UniProt P11473). As to the kind of experiment: qHTS assay for small molecule agonists of vitamin D receptor signaling (AID 588543).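 Also: 0% = DMSO basal and 100% = reference agonist control.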 A digest of the protocol:
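Reporter cells (HEK293T, VDR-UAS-bla) were seeded in medium with 2% charcoal-stripped serum and incubated 5 h, then compounds in concentration series were added for 16 h at 37 °C. Stimulation was scaled between DMSO basal and 50 nM 1α,25-dihydroxyvitamin D3.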

Assay [20] is described as follows: qHTS assay for cell viability of HEK293 cells (AID 743288; active = well fitted curve in the direction sought with a large enough effect; an effect the other way counts as inactive or inconclusive; also: % is scaled to controls: 0 for no effect and ±100 for the full control effect; nearly all actives have a fitted effect of over 50% in size). The following applies: ATP luminescence (CellTiter-Glo), 18 h; max response: stronger effect = lower value. A digest of the protocol:
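HEK293 parental, 2,000 cells/well; ≥5 h pre-incubation 37 C; pintool compound addition; 18 h, 37 C; CellTiter-Glo 30 min RT; luminescence read.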

Inconclusive results are not listed. Activity calls are given as the source filed them. Unless noted, calls follow the shape of the full dose curve.

Chain of Peroxisome proliferator-activated receptor delta (Homo sapiens) (Q03181 whole entry, looked up): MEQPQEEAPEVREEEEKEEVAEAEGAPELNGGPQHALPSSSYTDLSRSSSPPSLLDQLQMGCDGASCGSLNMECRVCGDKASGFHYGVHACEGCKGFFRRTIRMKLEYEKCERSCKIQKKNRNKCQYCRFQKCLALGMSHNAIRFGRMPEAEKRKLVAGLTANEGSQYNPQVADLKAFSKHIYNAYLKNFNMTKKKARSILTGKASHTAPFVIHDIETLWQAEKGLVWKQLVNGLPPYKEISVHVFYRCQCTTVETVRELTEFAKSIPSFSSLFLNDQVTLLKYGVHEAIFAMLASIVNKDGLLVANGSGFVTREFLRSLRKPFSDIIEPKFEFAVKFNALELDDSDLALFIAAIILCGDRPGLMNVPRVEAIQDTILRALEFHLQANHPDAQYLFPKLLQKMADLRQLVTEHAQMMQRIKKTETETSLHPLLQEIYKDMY
Chain of Thyroid hormone receptor beta (Homo sapiens) (P10828 whole entry, looked up): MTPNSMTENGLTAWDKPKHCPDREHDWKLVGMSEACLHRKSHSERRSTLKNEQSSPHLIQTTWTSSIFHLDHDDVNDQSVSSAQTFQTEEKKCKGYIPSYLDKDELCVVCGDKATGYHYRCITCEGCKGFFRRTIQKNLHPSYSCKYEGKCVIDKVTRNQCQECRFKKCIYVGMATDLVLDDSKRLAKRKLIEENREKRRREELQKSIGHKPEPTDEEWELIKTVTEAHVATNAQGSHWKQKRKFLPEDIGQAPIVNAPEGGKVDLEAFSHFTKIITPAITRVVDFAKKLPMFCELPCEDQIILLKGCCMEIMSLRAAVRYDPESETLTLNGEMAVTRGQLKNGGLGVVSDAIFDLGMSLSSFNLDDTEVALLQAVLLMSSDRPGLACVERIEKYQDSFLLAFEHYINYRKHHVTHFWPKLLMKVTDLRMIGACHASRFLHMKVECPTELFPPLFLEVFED
Chain of Bile acid receptor (Homo sapiens) (Q96RI1 whole entry, looked up): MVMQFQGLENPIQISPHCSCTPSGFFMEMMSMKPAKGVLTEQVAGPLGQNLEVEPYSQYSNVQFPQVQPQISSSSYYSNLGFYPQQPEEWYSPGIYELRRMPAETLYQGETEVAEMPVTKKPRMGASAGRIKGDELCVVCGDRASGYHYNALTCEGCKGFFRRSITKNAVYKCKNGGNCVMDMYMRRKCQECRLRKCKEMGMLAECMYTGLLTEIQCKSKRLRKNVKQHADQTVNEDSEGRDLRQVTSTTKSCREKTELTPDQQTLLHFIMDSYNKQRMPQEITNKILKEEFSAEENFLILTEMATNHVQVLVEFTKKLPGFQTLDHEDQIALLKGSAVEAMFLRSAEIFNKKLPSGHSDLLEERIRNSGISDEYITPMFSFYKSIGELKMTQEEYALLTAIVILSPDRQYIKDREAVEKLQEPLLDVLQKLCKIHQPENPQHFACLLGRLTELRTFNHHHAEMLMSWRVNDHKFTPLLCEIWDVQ
Chain of Nuclear receptor subfamily 1 group I member 2 (Rattus norvegicus) (Q9R1A7 whole entry, looked up): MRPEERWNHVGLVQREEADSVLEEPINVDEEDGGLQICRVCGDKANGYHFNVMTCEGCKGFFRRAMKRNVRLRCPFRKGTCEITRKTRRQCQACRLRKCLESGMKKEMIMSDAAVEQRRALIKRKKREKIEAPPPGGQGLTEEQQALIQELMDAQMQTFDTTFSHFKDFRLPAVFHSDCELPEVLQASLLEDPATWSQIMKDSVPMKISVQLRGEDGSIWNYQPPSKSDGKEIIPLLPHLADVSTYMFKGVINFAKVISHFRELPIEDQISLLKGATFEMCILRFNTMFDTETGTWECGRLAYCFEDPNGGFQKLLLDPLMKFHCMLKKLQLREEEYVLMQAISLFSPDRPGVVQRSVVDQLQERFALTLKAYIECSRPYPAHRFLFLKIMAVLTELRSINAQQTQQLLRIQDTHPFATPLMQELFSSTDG
Chain of Vitamin D3 receptor (Homo sapiens) (P11473 whole entry, looked up): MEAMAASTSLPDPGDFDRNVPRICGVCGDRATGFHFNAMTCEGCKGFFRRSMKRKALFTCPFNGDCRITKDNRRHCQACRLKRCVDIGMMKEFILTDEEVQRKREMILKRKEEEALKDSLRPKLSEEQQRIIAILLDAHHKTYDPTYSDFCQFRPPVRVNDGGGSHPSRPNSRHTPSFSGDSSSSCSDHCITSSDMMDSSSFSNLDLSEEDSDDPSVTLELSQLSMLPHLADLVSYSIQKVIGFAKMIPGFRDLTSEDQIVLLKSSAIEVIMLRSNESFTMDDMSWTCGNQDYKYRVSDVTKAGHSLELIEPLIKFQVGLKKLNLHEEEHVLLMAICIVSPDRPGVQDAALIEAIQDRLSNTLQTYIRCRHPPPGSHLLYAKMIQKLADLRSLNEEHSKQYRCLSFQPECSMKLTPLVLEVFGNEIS
Chain of Peroxisome proliferator-activated receptor alpha (Homo sapiens) (Q07869 whole entry, looked up): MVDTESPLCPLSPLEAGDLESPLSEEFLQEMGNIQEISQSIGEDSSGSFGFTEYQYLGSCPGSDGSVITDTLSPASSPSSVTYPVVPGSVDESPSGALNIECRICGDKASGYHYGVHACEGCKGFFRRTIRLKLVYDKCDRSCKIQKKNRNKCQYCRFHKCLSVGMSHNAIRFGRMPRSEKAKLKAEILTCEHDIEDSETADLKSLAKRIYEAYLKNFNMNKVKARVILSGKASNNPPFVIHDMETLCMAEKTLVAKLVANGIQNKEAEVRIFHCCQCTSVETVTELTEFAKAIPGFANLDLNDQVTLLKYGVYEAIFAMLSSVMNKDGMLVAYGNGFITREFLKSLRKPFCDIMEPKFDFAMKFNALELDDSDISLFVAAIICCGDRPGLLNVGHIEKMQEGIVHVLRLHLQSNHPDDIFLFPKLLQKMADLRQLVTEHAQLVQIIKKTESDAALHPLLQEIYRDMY
Chain of Retinoic acid receptor RXR-alpha (Homo sapiens) (P19793 whole entry, looked up): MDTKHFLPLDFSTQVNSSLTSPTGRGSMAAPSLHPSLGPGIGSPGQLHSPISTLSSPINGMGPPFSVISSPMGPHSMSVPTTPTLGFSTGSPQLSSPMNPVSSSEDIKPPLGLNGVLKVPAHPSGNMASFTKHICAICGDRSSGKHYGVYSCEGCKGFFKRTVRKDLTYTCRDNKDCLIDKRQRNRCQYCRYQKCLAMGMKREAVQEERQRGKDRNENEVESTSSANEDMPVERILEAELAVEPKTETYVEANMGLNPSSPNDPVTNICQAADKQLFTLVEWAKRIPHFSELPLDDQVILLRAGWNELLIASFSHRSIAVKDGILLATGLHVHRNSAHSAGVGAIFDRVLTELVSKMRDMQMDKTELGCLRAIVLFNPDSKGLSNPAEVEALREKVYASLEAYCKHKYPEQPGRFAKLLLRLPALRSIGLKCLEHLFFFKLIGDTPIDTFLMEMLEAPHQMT

For `N#CCNC(=O)c1cnccc1C(F)(F)F`, the Potency result in assay [1], in [5], in assay [6], in [7], in [10] and in assay [14] was “inactive” each time. In addition, the Potency entry in assay [16] was “inactive”. Besides, the activation in [2] is -0.0822% (inactive); in assay [11] it was -2.69% (inactive); in assay [12] it was 1.26% (inactive). Besides, the compound was classed as inactive in [3]. Besides, the max response is -20.3% in assay [4]; -6.46% in assay [8]; -0.401% (inactive) in assay [13]; -0.0757% (inactive) in assay [15]; 3.48% (inactive) in assay [17]. Moreover, the activity change % (negative = inhibition) in [9] is 15.2% (inactive).
For `COC(C)(C)CCC[C@H](C)C/C=C/C(C)=C/C(=O)OC(C)C`, the Potency result in assay [6], in assay [7], in assay [14] and in assay [16] was “inactive” each time. Also, the max response was -16.5% in [8], 6.26% (inactive) in [18], 0.0369% (inactive) in [13] and -6.46% (inactive) in [15]. In assay [9], the activity change % (negative = inhibition) was -10.3% (inactive). Moreover, the Potency in [10] was 68.6 µM (active). Also, the activation in [12] is -0.0877% (inactive).
In the case of `O=[N+]([O-])c1ccc2ccc3cccc4ccc1c2c34`, the figures for the activation in assay [2] and in assay [12] were -3.28% (inactive) and 2.13% (inactive), respectively. For the same compound, in [19], the call was inactive. In addition, the Potency result in [6], in [7] and in [16] was “inactive” throughout. Besides, the activity change % (negative = inhibition) in assay [9] is -20.5% (inactive). For the same compound, the Potency in assay [10] was 4.33 µM (active). Moreover, the max response was -0.269% (inactive) in assay [13], -9.82% (inactive) in assay [15], -25% (inactive) in [20] and 3% (inactive) in [17].
Consider `O=C(NC(=O)c1c(F)cccc1F)Nc1cc(Cl)c(OC(F)(F)C(F)C(F)(F)F)c(Cl)c1F` (centres undefined), for which the Potency result in assay [1], in assay [5], in [6] and in [16] was “inactive” in each case. In addition, the activation in assay [2] was 3.38% (inactive); in [11], 2.49% (inactive); in [12], 6.63% (inactive). Besides, the compound was called inactive in [3]. Also, the max response was 39.8% in assay [4]; -6.84% in assay [8]; 4.34% (inactive) in [18]; 6.43% (inactive) in [13]; -22% (inactive) in [15]; 9.17% (inactive) in assay [17]. Besides, the activity change % (negative = inhibition) in assay [9] was 12.6% (inactive). Moreover, the Potency in assay [10] was 30.6 µM (active).
In the case of `Cc1nn(-c2cc(NS(C)(=O)=O)c(Cl)cc2Cl)c(=O)n1C(F)F`, the compound was called inactive in assay [3] and in assay [19]. In addition, the max response in assay [4] is -1.23%; in assay [8], -3.07%; in assay [18], -28.1% (inactive); in assay [13], -0.197% (inactive); in [15], 1.41% (inactive); in assay [20] it was -6.27% (inactive). Also, in assay [17], the max response was -0.675% (inactive). Besides, the Potency entry in [5], in assay [6], in assay [7], in assay [14] and in assay [16] was “inactive” throughout. In addition, the activity change % (negative = inhibition) in assay [9] was -13.9% (inactive). Besides, the activation was -4.43% (inactive) in assay [11] and -2.63% (inactive) in assay [12].
For `CCS(=O)(=O)c1cccnc1S(=O)(=O)NC(=O)Nc1nc(OC)cc(OC)n1`, the Potency entry in assay [1], in [5], in assay [7] and in [16] was “inactive” throughout. In addition, the activation in assay [2] is 0.0623% (inactive); in [11] it was -3.66% (inactive). Besides, the outcome in assay [3] and in assay [19] was inactive. Besides, the max response was -45% in assay [4]; -3.64% in assay [8]; -2.57% (inactive) in assay [13]; 15.3% (inactive) in assay [15]; -6.2% (inactive) in assay [20]; -1.1% (inactive) in assay [17]. Further, the Potency in assay [10] was 10.9 µM (active); in assay [12], 31.6 µM (active).

The values are drawn from PubChem BioAssay (NCATS).
